Among all 69,000 compounds or so, about 8,600 (12%) showed an effect of 50% or more. Only a selection was taken, and strong results are over-represented in it overall.
Test system: Plasmodium berghei
Test: Screen against P. berghei liver stage (PbLuc), transformed with Luciferase, at 10uM
Assay type: functional, HepG2
Conditions: tested at 10 uM

Structure (SMILES)	INHIBITION
CSc1ccccc1C(=O)N1C[C@@H]2CC[C@H]1CN(C(=O)N(C)C)C2	21.2%
O=C(Nc1nc2c(s1)CN(S(=O)(=O)C1CC1)CC2)c1ccccn1	39.3%
CN(C)[C@@H]1CCN(C(=O)C2CCOCC2)[C@H]1Cc1ccncc1	0.804%
CN1CC(=O)N(c2cccnc2)CC12CCN(C(=O)c1cccn1C)C2 (centres undefined)	-46.8%
Cc1csc(CNc2nc3c(s2)c(C)nn3C)n1	8.03%
CN(C)C(CNC(=O)NCCS(C)(=O)=O)c1ccco1 (centres undefined)	-18.3%
CN(C)C(=O)C1CCCN(C(=O)c2ccccc2-n2cc(CN)cn2)C1 (centres undefined)	50.8%
Cc1nc2ccccc2n1CCNCc1cccc(C#N)c1	17.5%
Cc1cnc(C)c(N2CCCC(CO)(Cc3ccccc3C)C2)n1 (centres undefined)	68.4%
Cc1cccnc1CN1CCCCC1c1ccn2ccnc2n1 (centres undefined)	45.6%
COc1cccc(C2CCN2C(=O)c2cc(C(C)C)on2)c1 (centres undefined)	55.5%
O=C(NCc1ccccc1)N1CCC(Oc2ncccc2Br)CC1	74.4%
Cc1noc(C)c1C(=O)N1C[C@@H]2COC[C@]2(COc2ccccn2)C1	18.5%
O=C(c1ncncc1Cl)N1CCC2(CCCC2)CC1	43.1%
COc1ccccc1N1CCN(C(=O)Cn2nc(C)c(Cl)c2C)CC1	-29.2%
CN(C)c1ncccc1CNS(=O)(=O)c1cc(F)cc(F)c1	-10.1%
CCn1ccc(-c2cc(NCCCOc3ccccc3C)nc(C)n2)n1	82.4%
CCCS(=O)(=O)N1CCO[C@H]2[C@H](OCc3ccccn3)CC[C@@H]21	33.5%
COC(=O)N1CC(C)=C(C)CN1C(=O)Nc1ccc(Cl)c(Cl)c1	-52.3%
Cc1nonc1OCCNC(=O)COc1ccc(F)cc1F	7.92%
CC(C)CSCCCNC(=O)C1CCC1	52.3%
Cc1cc(O)c(OCC(=O)Nc2nc3c(s2)CCCCC3)cn1	54.9%
O=C(O)c1cn(CC2CCCN(c3nccc4occc34)C2)nn1 (centres undefined)	-2.48%

Structure (SMILES)	INHIBITION
CCc1nnc(CN(CC)C(=O)C2CC(=O)N(Cc3cccnc3)C2)o1 (centres undefined)	23.5%
CNC(=O)N1CCC(=Cc2ccccc2)CC1	-27.4%
c1ccc(CNc2cc(C3CCCNC3)ccn2)nc1 (centres undefined)	7.775%
O=C(NCc1ccco1)[C@H]1C[C@@H]2CCN(c3cccc(F)c3)C[C@H]2O1	44.1%
CN(C)CCN1C(=O)CCCC12CCCN(C(=O)c1cc[nH]n1)C2 (centres undefined)	34.5%
NC(=O)C1CCN(C(=O)CCn2c(C(F)(F)F)cc3cccnc32)CC1	1.5%
COc1ccc(CN(Cc2ccsc2)CC2CCCO2)cn1 (centres undefined)	61.6%
COc1cc2c(cc1CNC(Cc1cccs1)c1nccs1)OCO2 (centres undefined)	20.07%
CC(C)n1cc(CN(Cc2ccc(F)cc2)CC2CCCO2)cn1 (centres undefined)	18.4%
CN1CCN(C(=O)c2ccc(=O)n(C)c2)c2ccccc21	50.4%
CC1CN(CC(=O)Nc2ccncc2)CCN1c1nccs1 (centres undefined)	21.6%
COCCN1C(=O)[C@@H]2CC[C@H]1CN(Cc1nnc(-c3ccccc3)o1)C2	-24.5%
CCc1nnc2n1CCN(CC(=O)N(CC)C1=CCCCC1)C2	24.6%
CN(CC(N)=O)Cc1ccc(F)cc1Cl	-59.5%
CSC1(CNC(=O)NC(C)c2ccc(F)cc2)CCOCC1 (centres undefined)	16.5%
O=C(CCNS(=O)(=O)c1ccc(F)c(F)c1)NCc1ccoc1	35.4%
COc1cc(N2CC3(CCN(S(C)(=O)=O)C3)C2)ncn1	-21.7%
CC(C)Nc1nc2c(cc1C(=O)NCC1CC1)CCN(S(C)(=O)=O)CC2	-39.1%
O=C(Nc1nc(-c2ccccc2)ns1)N1CCC(F)CC1	-47%
NC(=O)c1ccc2c(c1)nc1n2CCN(Cc2ccco2)C1	-7.9%
O=C(Nc1ccccc1)N1C[C@@H]2C[C@H](C(=O)N3CCCC3)[C@H](C1)O2	-13.2%
Cc1nc(C)c(C)c(N2C[C@@H](CN3CCCN(C)CC3)[C@@H](CO)C2)n1	15.5%
CN(C)c1ncc(CN2CCC(c3nnsc3S(C)(=O)=O)CC2)cn1	51.2%

Structure (SMILES)	INHIBITION
CCc1nc(C(=O)N(C)CC(=O)N(C)C)nn1-c1ccccc1Cl	27.9%
O=C(NCc1ccccc1)C1=NOC2(CCNC2)C1 (centres undefined)	24.5%
Cc1nccn1C1CCCN(C(=O)c2ccc3nncn3c2)C1 (centres undefined)	40.2%
Cc1cccc(CN2CCC(c3nccn3CC(N)=O)CC2)n1	58.3%
Cc1cc(C(F)(F)F)nc(CNC(=O)CCC2CCCN(C)C2)n1 (centres undefined)	29.4%
CN1CCN(Cc2cn3c(n2)CN(Cc2cccc(F)c2)CC3)CC1	27.6%
CN(Cc1noc(C2CC2)n1)C1CCN(Cc2cccc(F)c2F)C1 (centres undefined)	-31.96%
Cc1ncc2c(n1)CN(C(C(N)=O)c1ccc(F)cc1)CC2 (centres undefined)	58.5%
O=C(c1cc(Cl)c[nH]c1=O)N1C[C@H]2CC[C@@H](C1)N(Cc1ccccc1)C2	-28.7%
CC(C)NC(=O)Nc1ccc(-c2nc3c([nH]2)CCNC3)cc1	-100%
COC(=O)c1cccnc1N1CCC(Oc2cccc(F)c2)CC1	58.4%
Cc1ccc(N2CCCC(NCc3ccc4c(c3)CCO4)C2)nn1 (centres undefined)	7.12%
Cc1cc(C(=O)Nc2cc(C3CC3)n[nH]2)c2c(C)nn(C)c2n1	0.991%
CC(NC(=O)NC1CCN(Cc2ccccn2)CC1)c1ccco1 (centres undefined)	36.8%
CCOc1ccc(NC(C)=O)cc1S(=O)(=O)Nc1nnc(C)s1	21.8%
COCCCN(Cc1ccncc1)C(=O)CSc1ccc(F)cc1	25.8%
Cc1nc(N)nc(C)c1Cc1nc(C2CC2)n[nH]1	32.3%
Cc1cc(C(=O)N2CC[C@H]3[C@H](C[C@@H](CN4CCCC4)N3C)C2)c(C)o1	39.5%
CCCn1nc2c(cc1=O)CN(C(C)C(=O)Nc1nccs1)CC2 (centres undefined)	29.4%
Cc1nn(C)c2cnn(CC(=O)NCc3ccc4c(c3)OCO4)c12	36.6%
Cc1ncc(C(=O)NCCNC(=O)c2ccccc2)s1	0.411%
CCc1nc2c(s1)C(N(C)C(C)=O)CCC2 (centres undefined)	6.33%
CC(C)Nc1nc(N2CCCC2)nc2c1CN(C)CC2	22.4%

From ChEMBL document CHEMBL4513216, “Probing the Open Global Health Chemical Diversity Library for Multistage-Active Starting Points for Next-Generation Antimalarials” (ACS Infect Dis, 2020)
